Drawing on PubChem BioAssay (EPA / NIEHS), this text covers outcome and AC50 for 48 compounds.

Records with an inconclusive call do not appear. Activity calls are given as the source filed them. Rule for the calls, unless noted: active = hit-call score of the fitted dose curve at least 0.9, where 1 is the maximum; inactive = score below 0.9.

Assay [1] can be described thus: CCTE_Harrill_HTTr_Apoptosis_MCF7: CCTE's 6-hour Apoptosis Assessment for the High-Throughput Transcriptomics (HTTr) Platform, in MCF-7 cells cultured in DMEM + 10% fetal bovine serum, Harrill Lab (AID 2284011). Summed up:
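High-content imaging of CellEvent Caspase 3/7 Green signal follows a six-hour exposure, with eight concentrations per chemical. MCF-7 cells grown in DMEM plus 10% fetal bovine serum; activity fitted in both directions against DMSO.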

The nature of assay [2]: CCTE_Harrill_HTTr_CellCount_MCF7: CCTE's Cell Proliferation Assessment for the High-Throughput Transcriptomics (HTTr) Platform, Harrill Lab (AID 2284012; active = hit-call score of the fitted dose curve at least 0.9, where 1 is the maximum;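 note: cells exposed to compound for six hours; intended direction is loss of nuclei count meaning fewer cells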). Summed up: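 Cell count served as viability reporter: loss of Hoechst-stained nuclei, counted by high content imaging, marks decreased growth or survival. Exposure was 6 h in MCF-7 cells across eight concentrations, with DMSO as baseline.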

Assay [3] in a line: CCTE_Shafer_MEA_acute_burst_number: CCTE's Neural Acute Assay for Single-Electrode Bursts, Shafer Lab (AID 2284013). An outline of the steps: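 Percent change in single-electrode burst number per well, from 40-min recordings taken before and after adding compound (0.03-40 uM) to primary rat cortical neurons on MEA plates at DIV 13 or 15, 37 C.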
Assay [4] can be described thus: CCTE_Shafer_MEA_acute_burst_duration_mean: CCTE's Neural Acute Assay for Mean Burst Duration, Shafer Lab (AID 2284014).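 Note: hits are decreases in mean burst duration relative to DMSO controls.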 An outline of the steps: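 Rat cortical cultures, DIV 13/15; 40 min baseline, then 40 min with compound (0.03-40 uM), 37 C. Spikes: 300-5000 Hz band-pass, 8x rms threshold. Read-out: % change in mean single-electrode burst duration, DMSO-referenced, loss direction.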

A short description of assay [5]: CCTE_Shafer_MEA_acute_per_burst_spike_number_mean: CCTE's Neural Acute Assay for Average Number of Spikes Per Burst, Shafer Lab (AID 2284015).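 Note: hits are decreases in mean spikes per burst versus baseline.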 An outline of the steps: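 Primary rat cortical neurons on 48-well MEA plates, treated on DIV 13 or 15 at 0.03-40 uM. Spontaneous activity recorded 40 min before and 40 min after compound at 37 C; percent change in mean spikes per single-electrode burst per well, fitted in the loss direction versus DMSO.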

A short description of assay [6]: CCTE_Shafer_MEA_acute_interburst_interval_mean: CCTE's Neural Acute Assay for Mean Interburst Interval, Shafer Lab (AID 2284016).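 Note: percent change of mean interburst interval versus each well's own pre-dose baseline; curves fitted for decrease in interburst interval relative to DMSO.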 An outline of the steps:
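Primary rat cortical neurons on 16-electrode MEA wells were recorded 40 min at baseline on DIV 13 or 15, then 40 min after compound (0.03-40 uM), at 37 C. Value is percent change in mean interburst interval per well, DMSO as negative control.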

Assay [7] can be described thus: CCTE_Shafer_MEA_acute_burst_percentage_std: CCTE's Neural Acute Assay for Standard Deviation of Burst Percentage, Shafer Lab (AID 2284018).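 Note: fitted in the negative direction so actives lower burst percentage SD.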 An outline of the steps: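 Rat primary cortical neurons on 48-well MEAs, DIV 13 or 15, 37 C. 40-min baseline then 40-min recording with compound (0.03-40 uM); well-level SD of per-electrode burst spike percentage, expressed as percent change from baseline.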

A short description of assay [8]: CCTE_Shafer_MEA_acute_per_network_burst_spike_number_mean: CCTE's Neural Acute Assay for Average Number of Spikes in a Network Burst, Shafer Lab (AID 2284019).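 For AC50: curve fitted for loss of signal so actives reduce spikes per network burst.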 An outline of the steps:
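Rat cortical cultures, DIV 13/15; spike threshold 8x rms noise, 300-5000 Hz band-pass, 12.5 kHz sampling; wells need >/= 10 active electrodes. Compound 0.03-40 uM, 40 min, 37 C; % change vs own baseline, DMSO negative control.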

Assay [9] in a line: CCTE_Shafer_MEA_acute_per_network_burst_spike_number_std: CCTE's Neural Acute Assay for Standard Deviation of Number of Spikes in a Network Burst, Shafer Lab (AID 2284020).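 Note: fitted for decrease in spike-number SD versus DMSO so actives lower it.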 An outline of the steps:
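Rat cortical cultures, DIV 13/15, 37 C; 20-min stabilisation, 40-min baseline, compound 0.03-40 uM, 40-min re-record. Spikes detected at 8x rms noise (300-5000 Hz band-pass). Readout: % change from baseline in per-burst spike-number SD.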

A short description of assay [10]: CCTE_Shafer_MEA_acute_per_network_burst_electrodes_number_mean: CCTE's Neural Acute Assay for Mean Number of Electrodes in a Network Burst, Shafer Lab (AID 2284021).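 Note: curves fitted for decreases only so hits reduce electrodes per burst.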 Summed up:
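Percent change from baseline was computed as mean electrode count per network burst, comparing 40 min recordings before and during compound (0.03-40 uM) exposure. Cultures were rat cortical neurons at DIV 13 or 15, recorded on MEAs at 37 C with an adaptive 8x rms threshold.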

For `C1=Cc2cccc3cccc1c23`, the outcome in [1] and in assay [2] was inactive.

Regarding `Cc1ccc(N)cc1`, the outcome in [1] and in assay [2] was inactive.

Take `OCCCl`: the result in assay [1] was inactive.

Consider `CCC12COCN1COC2`, for which the result in assay [1] and in assay [2] was inactive.

On to `Cc1ccc(N=C=O)cc1N=C=O`, for which, in assay [1], the outcome was inactive.

Take `Brc1ccc(Oc2ccccc2)cc1`: the result in assay [1] and in assay [2] was inactive.

Turning to `O=C(O)C1C2CCC(O2)C1C(=O)O` (configuration not stated), the outcome in assay [1] and in assay [2] was inactive.

For `CO[C@@H]1[C@H](OC(=O)NC(=O)CCl)CC[C@]2(CO2)[C@H]1[C@@]1(C)O[C@@H]1CC=C(C)C`, in assay [1], the outcome was inactive.

`C=CCc1ccc2c(c1)OCO2`: the result in [1] was inactive.

Regarding `c1ccc2c(c1)-c1cccc3cccc-2c13`, in assay [1], the outcome was inactive.

With `CN(C)c1ccccc1`, the outcome in assay [1] and in [2] was inactive.

Take `Cc1cccc(N)c1N`: the result in [1] was inactive.

Take `CN(C)[C@@H]1C(=O)C(C(N)=O)=C(O)[C@@]2(O)C(=O)C3=C(O)c4c(O)cccc4[C@@](C)(O)[C@H]3C[C@@H]12`: the result in [1] and in assay [2] was inactive.

Turning to `CC(C)N(Cc1ccccc1)C(=O)C(C)(C)C`, the outcome in assay [1] was inactive.

As to `CNC(=O)Oc1cccc2c1OC(C)(C)C2`, the result in assay [1] was inactive.

For `Nc1ccc(Oc2ccc(N)cc2)cc1`, the result in assay [1] and in [2] was inactive.

On to `Nc1ccc([N+](=O)[O-])cc1`, for which the outcome in assay [1] and in assay [2] was inactive.

In the case of `Clc1ccccc1Cl`, the outcome in assay [1] was inactive.

Regarding `CS(=O)(=O)NC(=O)c1cc(Oc2ccc(C(F)(F)F)cc2Cl)ccc1[N+](=O)[O-]`, the result in assay [1] and in assay [2] was inactive.

Consider `CCCCCCCCCCCCCN1CC(C)OC(C)C1` (configuration not stated), for which the result in assay [1] and in [2] was inactive.

With `CC(O)CCO` (configuration not stated), the result in assay [1] and in assay [2] was inactive.

As to `O=C(Nc1ccccc1)c1ccccc1I`, in assay [1], the result was inactive.

With `COP(=S)(OC)SCN1C(=O)c2ccccc2C1=O`, the result in assay [1] and in [2] was inactive.

Consider `CN(C)c1ccc(C(=O)c2ccc(N(C)C)cc2)cc1`, for which the outcome in assay [1] and in assay [2] was inactive.

Consider `CCCCCCCCOC(=O)c1ccc(C(=O)OCCCCCCCC)c(C(=O)OCCCCCCCC)c1`, for which the outcome in assay [1] and in assay [2] was inactive.

As to `Cc1ccc([N+](=O)[O-])cc1`, the result in assay [1] was inactive.

As a reminder, the AC50 is the concentration at which the activity in the assay is half-maximal. As for `Oc1ccc2ccc3cccc4ccc1c2c34`, the half-maximal activity concentration (AC50) in assay [1] is 48.2 µM (active).

For `N#CC(Br)(Br)C(N)=O`, the result in [1] and in [2] was inactive.

With `Clc1ccc(Cl)c(Cl)c1`, the result in assay [1] was inactive.

In the case of `c1ccc2c(c1)oc1ccccc12`, the result in [1] was inactive.

Consider `Nc1ccc(Cc2ccc(N)cc2)cc1`, for which the outcome in assay [1] was inactive.

Take `Cn1cc(-c2ccccc2)c(=O)c(-c2cccc(C(F)(F)F)c2)c1`: the result in assay [1] was inactive.

Take `CN(C)C(=O)Nc1ccc(Cl)cc1`: the outcome in assay [1] and in assay [2] was inactive.

On to `[O-][Cl+]O`, for which the outcome in [1] was inactive.

As for `CCOC(=O)[C@]1(c2ccccc2)Oc2ccccc2[C@@H]1N`, the outcome in [1] was inactive.

Consider `CC(C)(C)OOC(C)(C)CCC(C)(C)OOC(C)(C)C`, for which the result in assay [1] and in [2] was inactive.

Consider `CCNS(=O)(=O)C(F)(F)C(F)(F)C(F)(F)C(F)(F)C(F)(F)C(F)(F)C(F)(F)C(F)(F)F`, for which, in assay [1], the outcome was inactive.

With `c1ccc(C2CO2)cc1` (configuration not stated), the result in assay [1] and in assay [2] was inactive.

Turning to `N#CC(Br)Br`, the outcome in assay [1], in [2], in assay [3], in assay [4], in assay [5] and in assay [6] was inactive. For the same compound, the result in assay [7], in [8], in [9] and in assay [10] was inactive.

`O=[N+]([O-])C(Br)(CO)CO`: the result in assay [1], in assay [2], in assay [3], in assay [6], in assay [7] and in [8] was inactive. For the same compound, the compound was called inactive in assay [9]. For the same compound, the AC50 is 30.4 µM (active) in assay [4], 20 µM (active) in assay [5] and 32 µM (active) in [10].

With `O=C1CCCO1`, the result in assay [1] and in assay [2] was inactive.

For the compound `Clc1ccc(C(c2ccc(Cl)cc2)C(Cl)Cl)cc1`, the result in assay [1], in assay [2], in [4], in assay [5], in assay [6] and in [7] was inactive. Moreover, the AC50 in assay [3] is 2.56 µM (active); in assay [8], 2.37 µM (active); in assay [9] it was 6.77 µM (active); in [10] it was 2.69 µM (active).

As for `O=P(OCCCl)(OCCCl)OCCCl`, the result in assay [1], in [2], in [3], in [4], in assay [5] and in [6] was inactive. Moreover, the result in assay [7], in assay [8], in assay [9] and in assay [10] was inactive.

In the case of `COC(=O)Nc1nc2ccccc2[nH]1`, the result in [1], in assay [2], in assay [3], in assay [4], in assay [5] and in [6] was inactive. Besides, the outcome in assay [7], in [8], in assay [9] and in assay [10] was inactive.

Regarding `O=C(Oc1ccc(Br)cc1)N1CCN2CCC1CC2`, the outcome in assay [1], in assay [3], in assay [4], in assay [5], in assay [6] and in assay [7] was inactive. Moreover, the compound was called inactive in assay [9] and in [10]. Besides, the AC50 in [8] was 20 µM (active).

With `CCCCCCCCn1sccc1=O`, the AC50 in assay [1] was 45.9 µM (active); in assay [2], 50 µM (active); in assay [4] it was 6.78 µM (active); in [8], 3.28 µM (active); in assay [9] it was 7.57 µM (active); in [10], 6.8 µM (active). Besides, the compound was classed as inactive in [3], in assay [5], in assay [6] and in [7].

For `Cc1ccc(N)c(N)c1`, the result in [1], in assay [2], in assay [3], in [4], in assay [5] and in [6] was inactive. In addition, the compound was called inactive in assay [7], in [8], in assay [9] and in [10].

As to `ClCCOCCCl`, the outcome in [1], in assay [3], in [4], in [5], in assay [6] and in [7] was inactive. Further, the compound was called inactive in assay [8], in assay [9] and in assay [10].
